From PubChem BioAssay (EPA / NIEHS) come the findings set out here.

Each structure is given as a SMILES string. Active and inactive are the calls of the source. How the source made its calls: active means hit-call score of the fitted dose curve at least 0.9, where 1 is the maximum; inactive means score below 0.9.

This assay can be described thus: ATG_ERE_CIS: Attagene CIS-FACTORIAL HepG2 Assay for Estrogen Response Element (ERE) (AID 2282940). Particulars: HepG2 ERE cis-reporter, Attagene RNA transcript; actives raise or lower the signal. How it is done: ATG_CIS is a cell-based, multiplexed-readout assay that uses HepG2, a human liver cell line, with measurements taken at 24 hours after chemical dosing in a 24-well plate.ATG_ERE_CIS is one of 52 assay component(s) measured or calculated from the ATG_CIS assay. It is designed to make measurements of mRNA induction, a form of inducible reporter, as detected with fluorescence intensity signals by Reverse transcription polymerase chain reaction (RT-PCR) and Capillary electrophoresis technology.Data from the assay component ATG_ERE_CIS was analyzed into 1 assay endpoint. This assay endpoint, ATG_ERE_CIS, was analyzed with bidirectional fitting relative to DMSO as the negative control and baseline of activity. Using a type of inducible reporter, measures of mRNA for gain or loss-of-signal activity can be used to understand the reporter gene at the transcription factor-level as they relate to the gene ESR1. Furthermore, this assay endpoint can be referred to as a primary readout, because this assay has produced multiple assay endpoints where this one serves a reporter gene function. To generalize the intended target to other relatable targets, this assay endpoint is annotated to the nuclear receptor intended target family, where the subfamily is steroidal.
Human liver HepG2 cells are transiently transfected with multiple reporter transcription units (MRTUs) in 6-well plates using FuGene 6 reagent (Roche; 3 ml FuGene/1 mg DNA). The MRTU constructs are regulated by a cis-regulating element (promoter). […] A major difference between the CIS and TRANS system is that in CIS activities of endogenous TFs are measured, whereas the TRANS assay evaluates changes in activities of exogenous, chimeric NR-Gal4 proteins. […] At the end of 24 hour incubation, total RNA was isolated using TriZol reagent (Invitrogen). The isolated RNA is then reverse-transcribed using oligo(dT) primer and Mo-MLV reverse transcriptase (Invitrogen) with DNAse I (Ambion) treatment for 30 min. The one-tenth of the produced cDNA was amplified by PCR using Taq DNA polymerase (Invitrogen) and two reporter sequence-specific primers. The PCR products were fluorescently labeled by primer extension with 6-arboxyfluorescein (6-FAM) 5'-labeled reporter sequence-specific primer (2 min at 95 C, 20 s at 68 C and 10 min at 72 C) and these products were digested with 5U of HpaI (New England Biolabs) for 2h at 37 C. The fragments were purified using Qiaquick PCR columns (Qiagen), analyzed on an ABI 3130xL genetic analyzer (Applied Biosystems) with peak positions identified by using a set of X-rhodamine (ROX)-labeled MapMarker1000 molecular weight standards (BioVentures). The raw capillary electrophoresis data was processed using Attagraph software (Attagene).
As for `C=CC=CC=CCCCCC`, the result was inactive.

Take `ON(Cc1ccccc1)Cc1ccccc1`: the call was inactive.

On to `CCOC(=O)NNc1nncc2ccccc12`, for which the half-maximal activity concentration (AC50) was 60 µM (active).

Turning to `CCCOCCOCCOCCO`, the compound was called inactive.

`CCCc1ccc(OC)cc1`: the call was inactive.

Regarding `C1=Cc2ccccc2C1`, the AC50 was 44.3 µM (active).

`O=[N+]([O-])c1ccc(CO)cc1`: the compound was called inactive.

As for `CCCCCCCCCCCCCOP(=O)(O)O`, the call was inactive.

As to `CN(C)CCCN(C)C`, the compound was called inactive.

Turning to `CC(C)C(=O)C(C)C`, the outcome was inactive.

`O=c1cc(-c2ccccc2)oc2ccccc12`: the outcome was inactive.

Take `Cc1ccc(OC(=O)CC(C)C)cc1`: the result was inactive.

Turning to `C=C1C2CCC(C2)C1(C)C` (stereo not given), the result was inactive.

For `CCCCCCCC[N+](C)(CCCCCCCC)CCCCCCCC`, the outcome was inactive.

Turning to `C1=CCCC1`, the result was inactive.

Consider `CC(CC=O)CCCC(C)(C)O` (stereo not given), for which the compound was called inactive.

For `Nc1ccc2cc3ccccc3cc2c1`, the half-maximal activity concentration (AC50) is 8.48 µM (active).

In the case of `COc1cc(C)ccc1C(C)C`, the compound was called inactive.

Take `C=C1[C@H]2CC[C@@H]3[C@H]2C(C)(C)CCC[C@]13C`: the call was inactive.

Regarding `CCN(CCO)c1cccc(C)c1`, the result was inactive.

As to `COCCOCCOCCOCCOC`, the compound was called inactive.

In the case of `CCC(C)(C)C1CCCCC1OC(C)=O` (stereo not given), the outcome was inactive.

As for `O=C1C(N(CO)C(=O)NCO)N(CO)C(=O)N1CO` (stereo not given), the result was inactive.

For `CCOC(=O)Cc1cccc2ccccc12`, the compound was classed as inactive.

Turning to `CCCCCCCC/C=C\CCCCCCCC(=O)OCCO`, the compound was called inactive.

As for `CC(=O)OCc1ccco1`, the compound was called inactive.

As to `CC[C@H]1OC(=O)[C@H](C)[C@@H](O[C@H]2C[C@@](C)(OC)[C@@H](O)[C@H](C)O2)[C@H](C)[C@@H](O[C@@H]2O[C@H](C)C[C@H](N(C)C)[C@H]2O)[C@](C)(O)C[C@@H](C)C(=NOCOCCOC)[C@H](C)[C@@H](O)[C@]1(C)O`, the AC50 is 37.6 µM (active).

`CC(C)c1ccc(C#N)cc1`: the call was inactive.

Take `Cc1cc(C)c(C)cc1C`: the compound was classed as inactive.

With `CC1=Nc2ccc3ccccc3c2C1(C)C`, the compound was called inactive.

For the compound `O=Nc1ccc(O)cc1`, the AC50 is 56.4 µM (active).

Consider `C=CC(=O)OCCOC1C2CCC1C1CC=CC12` (stereo not given), for which the outcome was inactive.

As for `O=C1CCCC1`, the compound was called inactive.

Regarding `c1cc(N(CC2CO2)CC2CO2)ccc1OCC1CO1` (stereo not given), the result was inactive.

In the case of `COC(=O)c1cc(Cl)ccc1[N+](=O)[O-]`, the result was inactive.

`CC1=NC(C)OC1C` (stereo not given): the result was inactive.

In the case of `NC(CO)(CO)CO`, the outcome was inactive.

For `COc1ccc([C@@H]2CC(=O)c3c(O)cc(O[C@@H]4O[C@H](CO[C@@H]5O[C@@H](C)[C@H](O)[C@@H](O)[C@H]5O)[C@@H](O)[C@H](O)[C@H]4O)cc3O2)cc1OC`, the result was inactive.

For the compound `NC(=O)NNC(N)=O`, the result was inactive.

For the compound `CN(C)c1ccc(N=Nc2ccccc2C(=O)O)cc1`, the compound was classed as inactive.

Broadly, the AC50 is the concentration at which the activity in the assay is half-maximal.
